The text below walks through data of PubChem BioAssay.

The structures appear in SMILES notation.

A short description of the experiment: enhancers of glutamate uptake in motor neurons, MN-1 cell line (AID 1612).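 Also: tested at 1 µM final; 0% = mean of DMSO vehicle wells on each plate; positive means more glutamate uptake than control and negative means less.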 Particulars: MN-1 motor neuron cells, stronger effect = higher value.
As to `Cc1cc(O)cc(C)c1Cl`, the glutamate uptake change is -5.88%.
For the compound `CCCCOc1ccc(C(=O)CCN2CCCCC2)cc1`, the glutamate uptake change amounted to 1.68%.
Turning to `COc1ccc(C(=O)c2ccccc2)c(O)c1`, the glutamate uptake change amounted to 5.28%.
The same measure for `CC/C(=C(/CC)c1ccc(O)cc1)c1ccc(O)cc1`: -14.4%; for `CCCCOc1cc(C(=O)NCCN(CC)CC)c2ccccc2n1`: -13.8%; for `CN1CCC(=C2c3ccccc3Sc3ccccc32)CC1`: 7.96%.
The figure for `O=C1C(O)=C(O)C(=O)C(O)=C1O` is 5.54%; for `CCCCCCCCNC(C)C(O)c1ccc(SC(C)C)cc1` (centres undefined) it is -7.34%; for `CC(C)NNC(=O)c1ccncc1` it is -13.1%.
As to `Cc1cc2cc3c(C)cc(=O)oc3c(C)c2o1`, the glutamate uptake change was -15.5%.
The figure for `CCn1cc(C(=O)O)c(=O)c2cc3c(cc21)OCO3` is 5.71%.
Turning to `CC1=NN(c2ccccc2)C(=O)C1`, the glutamate uptake change is -0.14%.
The figure for `CCCCNc1ccc(C(=O)OCCN(C)C)cc1` is 5.32%.
The same measure for `CCCCC(CC)CN=C(N)NC(N)=NCCCCCCN=C(N)NC(N)=NCC(CC)CCCC` (centres undefined): -50.4%.
